Our source for the inhibition values is PubChem BioAssay AID2216 (Broad Institute, 2009).

About 3,300 (1.1%) of roughly 300,000 compounds were called active. Another 6% or so got no clear call; they are omitted. For the sample, actives were picked, then their nearest neighbours and some compounds at random. A number with no mark means an inactive call.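 How the source made its calls: active means more than half of the replicate wells show a fall in the fluorescence ratio signal beyond about 16% (limit read from the data, passing the limit was not always enough); inconclusive means exactly half of the replicate wells pass the set limit; inactive means fewer than half of replicates pass the limit.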

In this assay the test system is Ran GTPase (GTP-bound) - importin-beta complex. Put plainly: inhibitors of RanGTP-importin-beta interaction, primary screen, biochemical, FRET, CFP-Ran, YFP-importin-beta, homogeneous (AID 2216).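 Further: 0% = DMSO wells and 100% = Ran loaded with GDP instead of GTP.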 Conditions: cell-free CFP-Ran/YFP-importin-beta FRET ratio; stronger effect = higher value; concentration not given here.
A word on the inhibition: it is the relative decrease from the control value, in per cent. As for `CCN(CC)CCN1C(=O)C(=O)/C(=C(/O)c2ccccc2)C1c1ccccc1F` (stereo not given), the inhibition is -0.379%.

With `CCc1ccc(NC(=O)N2CCc3ccccc3C2)cc1`, the inhibition was -4.66%.

On to `O=c1oc2cc(O)ccc2cc1-c1ccc(F)cc1`, for which the inhibition was 149% (active).

For `COc1ccc2c(c1)CCc1cn3ncc(C#N)c3nc1-2`, the inhibition is 10.6%.

Consider `C=CCNC(=S)N1CCc2[nH]c3ccccc3c2C1`, for which the inhibition is 3.44%.

Consider `Cc1cc(NC(C)C)n2c(nc3ccccc32)c1C#N`, for which the inhibition is -3.25%.

Regarding `O=C1CN(C(=O)COc2c(Cl)cccc2Cl)c2ccccc2N1`, the inhibition is 0.217%.

As for `COc1ccc(CNC(=O)C2(CC3CC(c4ccccc4)=NO3)CCN(C(=O)c3cccc(O)c3)CC2)cc1` (stereo not given), the inhibition is 5.15%.

For `COc1ccc(C2CC(c3cccs3)=NN2C(=O)CSc2nncs2)cc1OC` (stereo not given), the inhibition is -2.68%.

As for `OCCCNc1nc(-c2ccccc2)c2cc(Cl)ccc2n1`, the inhibition was 50.7% (active).

Regarding `COc1ccc(CCNC(=O)Cn2c(=O)n(CC3CCCO3)c(=O)c3ccccc32)cc1OC` (stereo not given), the inhibition is -2.65%.

On to `CCN(CC)CCn1c(N)c(S(=O)(=O)c2ccccc2)c2nc3ccccc3nc21`, for which the inhibition is 0.032%.

Turning to `CCOC(=O)N1CCN(CC(=O)Nc2cc(C)nn2-c2nc3ccccc3s2)CC1`, the inhibition is -2.13%.

As to `CCOc1ccc(C2C3=C(CCCC3=O)N(CC(=O)O)C3=C2C(=O)CCC3)cc1`, the inhibition is 63.4% (active).

For the compound `NC(=O)CSc1nnc(NC(=O)c2ccc3ccccc3c2)s1`, the inhibition was 5.81%.

`CC(=O)N/C(=C\c1ccccc1)C(=O)OC(C)C(=O)N(C)c1ccccc1` (stereo not given): the inhibition is 1.82%.

`N#C/C(=C\c1ccc(-c2cccc([N+](=O)[O-])c2)o1)C(=O)NCCN1CCOCC1`: the inhibition is 2.98%.

Turning to `COc1ccc(N=Nc2ccc(O)c(P(=O)(c3ccccc3)c3ccccc3)c2)cc1`, the inhibition was -0.168%.

With `COCCNc1nc2nonc2nc1N(C)Cc1ccc(C)cc1`, the inhibition is -1.03%.

As for `CC(=O)c1ccc(-c2ccc(Cn3c(C)nc4cc(N)c(C)nc43)cc2)cc1`, the inhibition was 27.1% (active).

On to `CCN1CCN(C2CCCCC2NS(=O)(=O)c2ccc(Cl)cc2)CC1` (stereo not given), for which the inhibition is 1.58%.

For the compound `O=C(COc1cccc2c1CCNC2=O)NC1CCCCC1`, the inhibition was -2.21%.

Regarding `CCN1CCN(C(c2cccnc2)c2cc(Cl)c3cccnc3c2O)CC1` (stereo not given), the inhibition is 2.34%.

Regarding `CN(C)c1ccc(/C=N/Nc2cc(N3CCOCC3)nc(N3CCOCC3)n2)cc1`, the inhibition was 25.8% (active).

As to `COc1ccccc1C(=O)NCCC(=O)NN1C(=O)NC2(CCCCC2)C1=O`, the inhibition is -3.94%.

For the compound `Cc1ccc2nc3c(cc(C(=O)NCCc4ccccc4)c(=N)n3CC3CCCO3)c(=O)n2c1` (stereo not given), the inhibition was 182% (active).

Consider `CN(C)C(CNC(=O)c1cccc(S(=O)(=O)Nc2ccc(Br)cc2)c1)c1ccco1` (stereo not given), for which the inhibition was -0.145%.

For the compound `NC(=O)CCN1CCN(S(=O)(=O)/C=C/c2ccccc2)CC1`, the inhibition was 3.03%.

For the compound `COc1ccc2c(c1)C(=O)Nc1cc(Cl)ccc1N2`, the inhibition is 1.28%.

Take `Cc1c(CC(=O)NCCCCCC(=O)O)c(=O)oc2cc3occ(-c4ccccc4)c3cc12`: the inhibition is 3.1%.

As to `O=C(NNC(=O)c1cccnc1)Nc1ccccc1`, the inhibition was -0.622%.

Regarding `CCOc1ccc(S(=O)(=O)NCCC(=O)N2CCCCCCC2)cc1`, the inhibition was 0.262%.

As for `Cc1cc(C)c(C#N)c(N2CCC(C(N)=O)CC2)n1`, the inhibition is -1.05%.

With `Cn1nccc1C(=O)NC1CCCc2c1cnn2-c1ccccc1F` (stereo not given), the inhibition is 1.44%.

Take `COc1ccccc1CCNS(=O)(=O)c1cc2c3c(c1)C(C)C(=O)N3CCC2` (stereo not given): the inhibition was 4.16%.

With `COC(=O)COc1ccc2c(c1C)O/C(=C\c1ccco1)C2=O`, the inhibition was 47.4% (active).

For the compound `CCOc1ccc(CCNC(=O)COC(=O)c2ccc(F)c(S(=O)(=O)N3CCOCC3)c2)cc1OCC`, the inhibition is -2.22%.

`c1ccc(C[C@H]2CNCCN2CCC23CC4CC(CC(C4)C2)C3)cc1`: the inhibition is 3.71%.

For the compound `CCN1C(=O)[C@@H]2[C@@H](c3ccc(-c4ccccc4)cc3)N3CCCC[C@@]3(C(=O)OC)[C@@H]2C1=O`, the inhibition was -2.21%.

Regarding `NC(N)=Nc1nc(-c2ccccc2)c2cc(Cl)ccc2n1`, the inhibition is 4.42%.

On to `CCCCn1c(N)c(N(CCOC)C(=O)c2cccc(S(=O)(=O)N3CCCCC3)c2)c(=O)[nH]c1=O`, for which the inhibition was 6.51%.

Regarding `OCCNCCOc1ccc(Cl)c(Cl)c1`, the inhibition was -2.77%.

As for `Cc1ccc(C2=C/C(=C\c3cccnc3)C(=O)O2)cc1`, the inhibition is 8.88%.

As to `N#C/C(=C\C1=C(N2CCOCC2)C(=C\c2ccccc2)/CC1)C(=O)Nc1ccccc1F`, the inhibition was -3.91%.

Consider `CC(=O)N1CCc2c(sc(NC(=O)CCS(=O)(=O)c3ccccc3)c2C#N)C1`, for which the inhibition was 2.62%.

In the case of `CCC1Nc2ncnc(N3CCN(c4ccccc4)CC3)c2N(Cc2ccc(Cl)cc2)C1=O` (stereo not given), the inhibition is 3.14%.

As to `Cc1ccc(/C=C(\C#N)C(=O)Nc2cccc3ncccc23)o1`, the inhibition is 24.4% (active).

For the compound `COc1cc(/C=N/O)ccc1OCc1ccc([N+](=O)[O-])cc1`, the inhibition is -0.23%.

With `Cc1csc(NC(=O)CSc2nc(=O)cc(N)n2-c2ccc(F)cc2)n1`, the inhibition is 1.41%.

On to `O=C(NCC1(N2CCCCC2)CCCCC1)c1ccc(NS(=O)(=O)c2ccc(F)cc2)cc1`, for which the inhibition was -1.33%.

For the compound `O=[N+]([O-])c1ncc(Br)cc1Nc1ccccc1`, the inhibition is 6.49%.

With `CCOc1ccccc1NC(=O)c1cccnc1`, the inhibition was -0.62%.

With `COc1ccccc1N1N=C(c2cccs2)CC1c1ccccc1` (stereo not given), the inhibition is -0.43%.

For `CCOC(=O)C1=C(O)/C(=C/c2ccc(OCC(=O)Nc3ccc(C)cc3)cc2)N=C1C`, the inhibition is 70.2% (active).

Take `CC(C)C1C2=C(CC(C)(C)CC2=O)ON1c1ccccc1` (stereo not given): the inhibition was 26.1% (active).

With `Cc1ccc(-c2cc(=O)[nH]c(NCc3ccccc3)n2)cc1`, the inhibition was 4.99%.

Regarding `CCOC(=O)c1cc(C#N)c(N2CCCCC2)nc1-c1ccccc1`, the inhibition is -3.84%.

Consider `OCCNCc1cccc(OCc2ccccc2Cl)c1`, for which the inhibition is 17.6% (active).

With `Cc1cccc2cc(C#N)c(N3CCCC3)nc12`, the inhibition is 39.6% (active).

Take `COc1ccc(Cc2nnc(SCC(=O)Nc3ccc(C)c(Cl)c3)[nH]c2=O)cc1`: the inhibition was -0.239%.

For the compound `COc1cccc(NC(=O)CSc2nccn(-c3ccc4c(c3)OCCO4)c2=O)c1`, the inhibition was -2.91%.

`Cc1cc(C)c2nc(SCCC#N)nc(C)c2c1`: the inhibition was 4.53%.

Consider `COCc1ccc(C(=O)N2CCc3c([nH]c4ccccc34)C2c2ccccn2)s1` (stereo not given), for which the inhibition is 0.202%.

Turning to `Cc1ccc(C(=O)NCCN2CCOCC2)cc1C`, the inhibition is -1.81%.

For `Cc1ccc(-n2c(O)c(C=Nc3ccc(S(=O)(=O)Nc4ncccn4)cc3)c3ccccc3c2=O)cc1C`, the inhibition was -1.55%.

For `COc1ccc(/C=C(\C#N)C(=O)OCC(=O)N(C)C2CCS(=O)(=O)C2)cc1` (stereo not given), the inhibition is 1.11%.

With `O=C(NCCC1CCCCN1S(=O)(=O)c1ccccc1)C(=O)NCC1CCCO1` (stereo not given), the inhibition is 1.16%.

With `O=C(Nc1cnccn1)c1cccnc1`, the inhibition is 15.8% (active).

`CSc1nc(C)cc(SC(C(C)=O)C(=O)Nc2ccccc2)n1` (stereo not given): the inhibition is -3.65%.

For `COc1cc(-c2nnc(NC(=O)C3=COCCO3)o2)cc(OC)c1OC`, the inhibition was -0.69%.

For `COc1ccc(Nc2nc(NCc3ccco3)nc(N/N=C/c3ccccc3Cl)n2)cc1`, the inhibition is -0.0694%.

Turning to `CC(C)c1cc(NCc2ccccn2)n2c(nc3ccccc32)c1C#N`, the inhibition was 51% (active).

For `Cc1cc(C)c(S(=O)(=O)N2CCCC2CNC(=O)c2ccc3c(c2)OCO3)c(C)c1` (stereo not given), the inhibition was 4.9%.

As for `COc1ccccc1C(=O)NCCC(=O)NCC(c1ccco1)N1CCCCC1` (stereo not given), the inhibition was 2.56%.

With `CCCOc1ccc(CN(CCO)CCO)cc1C(=O)OC`, the inhibition is -2.69%.

As to `CCN1CCN(c2ccc(S(=O)(=O)N3CCCCC3)cc2NC(=O)Cc2c(Cl)cccc2Cl)CC1`, the inhibition was 1.25%.

`O=C1CC2(CCCC2)Oc2ccc(Cl)cc21`: the inhibition is -0.936%.

In the case of `COc1cc(SC)ccc1C(=O)Nc1nc(C)cs1`, the inhibition was 18.1% (active).

Take `CCCCc1nc2cc(C(=O)N3CCCCC3CCO)ccc2o1` (stereo not given): the inhibition was 2.55%.

As to `Cc1nc2ccccc2c2oc(C(=O)NCC3CCCO3)cc12` (stereo not given), the inhibition was 4.76%.

Consider `CCCNC(=O)CCn1cc(-c2ccc(OC)cc2)nc1CCN`, for which the inhibition is -0.23%.

`N#Cc1c(N)sc2c1CCN(C(=O)OCc1ccccc1)C2`: the inhibition was 8.85%.

Take `CCn1c2ccccc2c2cc(NC(=O)C/C(C)=N/NC(=O)c3ccccc3N)ccc21`: the inhibition is -6.36%.

As to `COc1cccc(C(=O)N/N=C(\C)c2cccc(NC(=O)c3ccc(F)cc3)c2)c1OC`, the inhibition was -1.6%.

In the case of `Cc1ccc(-c2csc(NCCc3nc4cc(Cl)c(Cl)cc4n3CCOCCO)n2)cc1`, the inhibition is 3.23%.

On to `O=S(=O)(NCCCc1ccccc1)c1ccc(Br)cc1`, for which the inhibition was -1.87%.

As for `CCn1nc(NC(=O)c2ccco2)c2cc3ccc(C)cc3nc21`, the inhibition was 23.1% (active).

`O=C(CSC(=S)N1CCCCC1)c1c(F)cccc1F`: the inhibition was 18.8% (active).

As for `COc1ccc(C2C3=C(CCCC3=O)N(CC(=O)O)C3=C2C(=O)CCC3)cc1`, the inhibition was 61.1% (active).

Consider `CC1Cc2cc(/C(O)=C3\C(=O)C(=O)N(CCN4CCOCC4)C3c3ccccc3F)ccc2O1` (stereo not given), for which the inhibition is 1.9%.

For the compound `NC(=O)c1c(NC(=O)c2ccccc2)sc2c1CCCC2`, the inhibition is 3.77%.

On to `COC(=O)C1=CN(Cc2ccc(OC)c(OC)c2)C=C(C(=O)OC)C1c1cccs1`, for which the inhibition is -0.0693%.

Take `CCCCN1C(=O)/C(=C2/Sc3ccc(Cl)cc3N2CC)SC1=S`: the inhibition was 0.428%.

For `O=c1cc(CN2CCN(S(=O)(=O)/C=C/c3ccccc3)CC2)c2ccc(O)cc2o1`, the inhibition was 21% (active).

For the compound `COc1ccccc1NC(=O)Nc1nc(CC(=O)Nc2ccccc2F)cs1`, the inhibition was 1.51%.
